# Compound activity: PubChem, Broad Institute
# The entries come from a sample that favours hits as a whole.
# T cruzi growth-1: T. cruzi proliferation inhibition. T. cruzi beta-gal in NIH3T3, GalScreen luminescence, 90 h. inhibition, % at 8.34 µM. 77,000 tested, 5.9% active;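 active = mean inhibition above about 93%, with at least 55% of replicates each passing it, limit read from the data, passing the limit was not always enough; inconclusive = only one of those two conditions holds; inactive = neither condition holds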
# C diff HTS: C. difficile growth inhibition; Clostridium difficile clinical isolate growth, OD600, 24 h; stronger effect = lower value; growth activity, negative = inhibition, % at 16 µg/mL (by protocol); 86,000 tested, 0.25% active;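 active = mean growth activity at or below -80% and every replicate also at or below -80%; inconclusive = mean at or below -80% but some replicate above -80%; inactive = mean growth activity above -80%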;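 note: 0% = DMSO wells and -100% = levofloxacin 16 µg/mL wells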
# T cruzi growth-2: inhibitors of T. cruzi proliferation | shares compounds with T cruzi growth-1 | T. cruzi beta-gal in NIH3T3, GalScreen luminescence, 90 h | inhibition, % at 8.35 µM | 5,600 tested, 72% active | AID 651739;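 active = mean replicate inhibition above about 95% and at least 55% of replicates individually reaching it, limit read from the data; inconclusive = only one of the two criteria is met; inactive = neither criterion is met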
# T cruzi growth-3: blocks T. cruzi growth in NIH3T3 host cells; T. cruzi beta-gal in NIH3T3, GalScreen luminescence, 90 h; shares compounds with T cruzi growth-1; inhibition, % at 2.09 µM; 5,600 tested, 21% active; AID 651740;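 active = mean inhibition above about 95%, with at least 55% of replicates also reaching it, limit read from the data; inconclusive = meets just one of the two conditions; inactive = meets neither condition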;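 note: plate controls were neutral control median for no effect and positive control median for full effect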
# 3T3 cytotox: NIH/3T3 (mouse) viability loss; NIH/3T3 viability, CellTiter-Glo ATP luminescence, 90 h; AID 651742; 5,600 tested, 14% active; cytotoxicity (signal decrease), % at 8.35 µM; shares compounds with T cruzi growth-1;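 active = mean signal decrease across replicates above about 35% based on untreated-well scatter, with enough replicates individually passing, limit read from the data; inconclusive = no rule stated though some were filed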;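 note: 0% = median of neutral control wells and 100% = median of positive control wells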
# NIH3T3 tox 2: NIH/3T3 (mouse) viability loss | shares compounds with T cruzi growth-1 | NIH/3T3 viability, CellTiter-Glo ATP luminescence, 90 h | inhibition, % at 24.9 µM | 5,600 tested, 56% active | AID 651744;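 active = mean loss of cell viability signal at or above a set limit, and enough replicates individually reaching it; inconclusive = meets only the mean limit or only the replicate share; inactive = meets neither condition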;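 note: 0% = median of neutral control wells and 100% = median of positive control wells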
# An asterisk follows results filed as active; u = inconclusive; x = not tested or not shown.
SMILES,T cruzi growth-1,C diff HTS,T cruzi growth-2,T cruzi growth-3,3T3 cytotox,NIH3T3 tox 2
O=C(Nc1ccccc1)N1CCCCN2[C@H](CO)[C@H](c3ccc(-c4ccccc4F)cc3)[C@@H]2C1,100.9*,-1.5,111.0*,60.5,-20.0,16.5
CC(=O)N1[C@@H]2Cn3c(ccc(/C=C/c4ccccc4)c3=O)[C@H]1[C@@H](C(=O)NCC1CC1)[C@@H]2CO,83.4,4.0,x,x,x,x
COCC(=O)Nc1ccc2c(c1)OC[C@H](C)N(CCc1ccccc1)C[C@@H](C)[C@H](OC)CN(C)C2=O,33.0,x,x,x,x,x
C[C@H]1CN([C@@H](C)CO)S(=O)(=O)c2ccc(Br)cc2O[C@@H]1CN(C)S(=O)(=O)c1ccccc1,x,6.9,x,x,x,x
Cc1ccc(S(=O)(=O)Nc2ccc3c(c2)C(=O)N([C@H](C)CO)C[C@H](C)[C@@H](CN(C)Cc2ccc4c(c2)OCO4)O3)cc1,36.9,-2.2,x,x,x,x
CN1[C@@H]2Cn3c(ccc(-c4ccc(F)cc4)c3=O)[C@H]1[C@@H](C(=O)N1CCCCC1)[C@@H]2CO,0.6,1.5,x,x,x,x
C[C@@H]1CN([C@H](C)CO)S(=O)(=O)c2ccc(-c3ccccc3)cc2O[C@H]1CN(C)C(=O)C1CC1,115.8,-10.5,x,x,x,x
COc1cccc(NC(=O)N2[C@H](CO)[C@@H](c3ccccc3)[C@H]2CNC(C)C)c1,103.6*,-4.8,72.6,45.2,-1.8,-2.9
COc1ccc(S(=O)(=O)N(C)C[C@H]2Oc3ccc(NC(=O)C4CC4)cc3CC(=O)N([C@H](C)CO)C[C@@H]2C)cc1,11.3,-4.6,x,x,x,x
CN1CCN(C(=O)c2cc3c(c(-c4cccc(-c5ccc(C#N)cc5)c4)n2)[C@@H](CCO)N([S@](=O)C(C)(C)C)C3)CC1,36.7,x,x,x,x,x
Cc1ccc(S(=O)(=O)NCC[C@@H]2CC[C@@H](NC(=O)C3CCOCC3)[C@@H](CO)O2)cc1,-14.8,0.9,x,x,x,x
C[C@@H]1CN([C@H](C)CO)C(=O)c2cc(N(C)C)ccc2O[C@H]1CN(C)Cc1ccc(Cl)c(Cl)c1,58.5,-5.5,x,x,x,x
C[C@H](CO)N1C[C@H](C)[C@H](CN(C)S(=O)(=O)c2ccc(F)cc2)OCCCC[C@H](C)Oc2ccc(NC(=O)Nc3ccc(C(F)(F)F)cc3)cc2C1=O,93.2,x,x,x,x,x
C[C@H](CO)N1C[C@H](C)[C@H](CN(C)C(=O)C2CC2)Oc2cc(C#Cc3ccncc3)ccc2S1(=O)=O,105.2*,x,105.0*,-8.8,22.0,65.4*
CCS(=O)(=O)N1CCCCN2[C@H](CO)[C@@H](c3ccc(-c4ccccc4)cc3)[C@@H]2C1,62.6,-1.8,x,x,x,x
C/C=C/c1ccc2c(c1)O[C@@H](CN(C)Cc1cccnc1)[C@H](C)CN([C@H](C)CO)S2(=O)=O,107.5*,-4.9,91.9,63.7,51.8*,65.0*
C[C@@H]1CN([C@H](C)CO)S(=O)(=O)c2ccc(-c3ccncc3)cc2O[C@H]1CN(C)Cc1ccccc1,u,-5.2,97.6*,100.3*,59.9*,94.0*
CNC[C@@H]1Oc2ccc(NC(=O)CCCN(C)C)cc2C(=O)N([C@@H](C)CO)C[C@@H]1C,6.4,-4.9,x,x,x,x
CCS(=O)(=O)N1CCCCN2[C@H](C1)[C@H](c1ccc(-c3ccccc3)cc1)[C@@H]2CO,20.1,-2.6,x,x,x,x
CC(C)CC#Cc1ccc2c(c1)O[C@@H](CN(C)Cc1ccccc1)[C@H](C)CN([C@@H](C)CO)S2(=O)=O,124.6*,12.5,105.6*,u,48.7*,104.1*
CC(C)(O)C#Cc1ccc([C@H]2[C@H]3CN(C(=O)c4cccc(F)c4)CCCCN3[C@H]2CO)cc1,78.9,10.6,x,x,x,x
COc1ccc(S(=O)(=O)N(C)C[C@@H]2Oc3cc(C#CC4CCCC4)ccc3S(=O)(=O)N([C@H](C)CO)C[C@@H]2C)cc1,73.5,11.7,x,x,x,x
C[C@H](CO)N1C[C@H](C)[C@@H](CN(C)C(=O)Cc2cccnc2)Oc2cc(C#CC3(O)CCCC3)ccc2S1(=O)=O,14.0,-4.8,x,x,x,x
N#C[C@@H]1[C@H](c2ccc(-c3cccc(F)c3)cc2)[C@H](CO)N1S(=O)(=O)c1cccc(F)c1,101.5*,11.1,106.8*,89.3,10.4,54.1*
C[C@H]1CN([C@@H](C)CO)C(=O)c2cccc(NC(=O)Nc3ccc(F)cc3)c2O[C@H]1CN(C)Cc1ccc(C(F)(F)F)cc1,55.4,2.7,x,x,x,x
SMILES,T cruzi growth-1,C diff HTS,T cruzi growth-2,T cruzi growth-3,3T3 cytotox,NIH3T3 tox 2
COc1ccc(NC(=O)Nc2ccc3c(c2)C(=O)N([C@@H](C)CO)C[C@@H](C)[C@H](CN(C)S(=O)(=O)c2ccc(Cl)cc2)OCCCC[C@@H](C)O3)cc1,113.1*,1.0,106.8*,106.8*,-18.2,14.5
COc1cccc(C#Cc2cnc3c(c2)C(=O)N([C@H](C)CO)C[C@H](C)[C@H](CN(C)C(=O)C2CCCCC2)O3)c1,x,0.0,x,x,x,x
O=C(Nc1cccc(F)c1)N1CCCCN2[C@@H](CO)[C@@H](c3ccc(C#Cc4cccnc4)cc3)[C@@H]2C1,100.5*,33.7,106.1*,99.8*,59.1*,103.4*
C[C@H](CO)N1C[C@H](C)[C@@H](CN(C)Cc2ccc(C(=O)Nc3ccccc3N)cc2)Oc2c(NC(=O)C3CCOCC3)cccc2C1=O,99.4*,2.2,101.8*,86.7,2.7,4.1
C[C@@H]1CCCCO[C@@H](CN(C)Cc2ccc3c(c2)OCO3)[C@H](C)CN([C@H](C)CO)C(=O)c2cc(NS(=O)(=O)c3ccc(F)cc3)ccc2O1,83.0,x,x,x,x,x
C[C@@H]1CCCCO[C@@H](CN(C)C(=O)C2CCCCC2)[C@@H](C)CN([C@@H](C)CO)C(=O)c2cc(N(C)C)ccc2O1,46.6,-4.1,x,x,x,x
C/C=C/c1ccc2c(c1)O[C@H](CN(C)C(=O)Nc1ccc(F)cc1)[C@@H](C)CN([C@@H](C)CO)S2(=O)=O,6.6,6.0,x,x,x,x
C[C@H](CO)N1C[C@H](C)[C@H](CN(C)Cc2ccccc2)OCCCC[C@H](C)Oc2ccc(NS(=O)(=O)c3ccc(Cl)cc3)cc2C1=O,107.2*,5.9,u,u,u,103.5*
Cc1ccc(S(=O)(=O)Nc2ccc3c(c2)C(=O)N([C@H](C)CO)C[C@@H](C)[C@H](CN(C)S(C)(=O)=O)OCCCC[C@@H](C)O3)cc1,12.7,-2.3,x,x,x,x
CC(C)NC(=O)N1[C@@H](C#N)[C@H](c2ccc(C#CC3CC3)cc2)[C@@H]1CO,104.4*,-8.8,105.1*,u,3.3,57.5*
C[C@@H]1CN([C@@H](C)CO)C(=O)c2cccc(NC(=O)c3ccncc3)c2O[C@H]1CN(C)Cc1ccncc1,61.1,-2.2,x,x,x,x
C[C@@H]1CCCCO[C@@H](CN(C)C(=O)Nc2ccccc2)[C@H](C)CN([C@@H](C)CO)C(=O)c2cc(NC(=O)Nc3ccc(F)cc3)ccc2O1,97.1*,x,114.2*,57.8,-16.4,-20.2
C[C@H]1CN([C@@H](C)CO)C(=O)Cc2cc(NC(=O)Cc3cn(C)c4ccccc34)ccc2O[C@H]1CN(C)Cc1ccc(C(=O)Nc2ccccc2N)cc1,101.7*,-1.9,96.2*,56.8,23.9,63.4*
C[C@H]1CN([C@@H](C)CO)C(=O)c2cc(-c3ccc(F)cc3)cnc2O[C@H]1CN(C)C(=O)c1ccc(F)cc1,21.6,-6.2,x,x,x,x
